# Data reported in PubChem BioAssay.
# A number with no mark means an inactive call. Activity calls are given as the source filed them.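 How the source made its calls, unless noted: active means mean inhibition over 43.08%, the solvent-only control mean plus 3 SD; inactive means the rest.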
# Key:
# [1] = biological target: Nuclear receptor coactivator 3 (Homo sapiens) (UniProt Q9Y6Q9); experiment: NCOA3 GAL4-fusion reporter inhibition – cell-based, luminescence, quadruplicate, confirmation (AID 588792); conditions: HEK293 GAL4-SRC3 luciferase reporter, at 3.6 µM, active compounds read high;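 further: 0% = DMSO treated cells and 100% = gossypol at 36 µM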
# Nuclear receptor coactivator 3 (Homo sapiens), sequence (Q9Y6Q9 whole entry, looked up, the tested form may be a part): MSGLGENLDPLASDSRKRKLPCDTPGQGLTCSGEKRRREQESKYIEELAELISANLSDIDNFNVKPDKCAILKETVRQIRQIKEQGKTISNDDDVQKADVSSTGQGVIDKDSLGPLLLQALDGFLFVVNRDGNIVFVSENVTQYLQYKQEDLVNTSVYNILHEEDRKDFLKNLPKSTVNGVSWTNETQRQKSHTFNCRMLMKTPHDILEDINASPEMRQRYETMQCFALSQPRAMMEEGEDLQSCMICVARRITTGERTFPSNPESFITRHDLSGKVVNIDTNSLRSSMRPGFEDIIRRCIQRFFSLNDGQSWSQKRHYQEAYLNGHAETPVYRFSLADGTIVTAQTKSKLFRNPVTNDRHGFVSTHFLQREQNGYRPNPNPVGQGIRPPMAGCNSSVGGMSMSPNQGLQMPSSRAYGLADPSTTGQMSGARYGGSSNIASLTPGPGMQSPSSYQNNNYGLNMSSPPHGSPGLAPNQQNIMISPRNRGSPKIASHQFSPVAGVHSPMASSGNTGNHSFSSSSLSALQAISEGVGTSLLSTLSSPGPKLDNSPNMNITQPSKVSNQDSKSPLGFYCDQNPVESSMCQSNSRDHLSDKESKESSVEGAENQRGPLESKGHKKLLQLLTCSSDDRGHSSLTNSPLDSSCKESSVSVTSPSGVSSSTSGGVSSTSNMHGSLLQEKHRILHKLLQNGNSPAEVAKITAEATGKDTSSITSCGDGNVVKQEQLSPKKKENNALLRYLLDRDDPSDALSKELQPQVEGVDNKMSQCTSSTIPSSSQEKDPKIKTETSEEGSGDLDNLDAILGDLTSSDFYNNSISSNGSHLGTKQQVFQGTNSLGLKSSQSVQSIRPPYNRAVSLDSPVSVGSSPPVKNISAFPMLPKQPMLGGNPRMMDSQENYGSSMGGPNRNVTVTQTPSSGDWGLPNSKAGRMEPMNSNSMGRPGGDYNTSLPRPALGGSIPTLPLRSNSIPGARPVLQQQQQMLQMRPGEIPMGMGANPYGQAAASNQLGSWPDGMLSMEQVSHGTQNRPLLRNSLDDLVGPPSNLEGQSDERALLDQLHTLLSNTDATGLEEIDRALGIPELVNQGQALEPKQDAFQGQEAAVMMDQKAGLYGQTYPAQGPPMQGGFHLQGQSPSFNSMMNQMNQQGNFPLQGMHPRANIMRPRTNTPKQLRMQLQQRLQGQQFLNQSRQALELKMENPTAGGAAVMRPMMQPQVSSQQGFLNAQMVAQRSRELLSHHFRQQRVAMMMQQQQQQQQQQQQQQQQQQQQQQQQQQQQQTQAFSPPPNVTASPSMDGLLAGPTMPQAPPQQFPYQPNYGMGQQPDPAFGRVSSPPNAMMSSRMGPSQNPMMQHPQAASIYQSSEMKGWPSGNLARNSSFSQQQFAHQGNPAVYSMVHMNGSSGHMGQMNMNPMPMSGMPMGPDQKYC
# [2] = system: transactivating tegument protein VP16 (Human herpesvirus 1), Gal4-VP16 luciferase reporter; experiment: repression of VP16-driven luciferase reporter – cell-based, luminescence, high throughput, counter-screen for SRC3 inhibitor project (AID 588794; in the data active means inhibition above about 30%); conditions: mammalian cells, at 3.6 µM, active compounds read high
# [3] = biological target: Nuclear receptor coactivator 1 (Homo sapiens) (UniProt Q15788); experiment: NCOA1 GAL4-fusion reporter inhibition – cell-based, luminescence, quadruplicate, confirmation (AID 588820;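 active means mean inhibition above 46.68%, the untreated control wells mean plus 3 SD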;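 further: 0% = DMSO wells and 100% = gossypol 36 µM treated wells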); conditions: HEK293 GAL4-SRC1 luciferase reporter, at 3.6 µM, active compounds read high
# Nuclear receptor coactivator 1 (Homo sapiens), sequence (Q15788 whole entry, looked up, the tested form may be a part): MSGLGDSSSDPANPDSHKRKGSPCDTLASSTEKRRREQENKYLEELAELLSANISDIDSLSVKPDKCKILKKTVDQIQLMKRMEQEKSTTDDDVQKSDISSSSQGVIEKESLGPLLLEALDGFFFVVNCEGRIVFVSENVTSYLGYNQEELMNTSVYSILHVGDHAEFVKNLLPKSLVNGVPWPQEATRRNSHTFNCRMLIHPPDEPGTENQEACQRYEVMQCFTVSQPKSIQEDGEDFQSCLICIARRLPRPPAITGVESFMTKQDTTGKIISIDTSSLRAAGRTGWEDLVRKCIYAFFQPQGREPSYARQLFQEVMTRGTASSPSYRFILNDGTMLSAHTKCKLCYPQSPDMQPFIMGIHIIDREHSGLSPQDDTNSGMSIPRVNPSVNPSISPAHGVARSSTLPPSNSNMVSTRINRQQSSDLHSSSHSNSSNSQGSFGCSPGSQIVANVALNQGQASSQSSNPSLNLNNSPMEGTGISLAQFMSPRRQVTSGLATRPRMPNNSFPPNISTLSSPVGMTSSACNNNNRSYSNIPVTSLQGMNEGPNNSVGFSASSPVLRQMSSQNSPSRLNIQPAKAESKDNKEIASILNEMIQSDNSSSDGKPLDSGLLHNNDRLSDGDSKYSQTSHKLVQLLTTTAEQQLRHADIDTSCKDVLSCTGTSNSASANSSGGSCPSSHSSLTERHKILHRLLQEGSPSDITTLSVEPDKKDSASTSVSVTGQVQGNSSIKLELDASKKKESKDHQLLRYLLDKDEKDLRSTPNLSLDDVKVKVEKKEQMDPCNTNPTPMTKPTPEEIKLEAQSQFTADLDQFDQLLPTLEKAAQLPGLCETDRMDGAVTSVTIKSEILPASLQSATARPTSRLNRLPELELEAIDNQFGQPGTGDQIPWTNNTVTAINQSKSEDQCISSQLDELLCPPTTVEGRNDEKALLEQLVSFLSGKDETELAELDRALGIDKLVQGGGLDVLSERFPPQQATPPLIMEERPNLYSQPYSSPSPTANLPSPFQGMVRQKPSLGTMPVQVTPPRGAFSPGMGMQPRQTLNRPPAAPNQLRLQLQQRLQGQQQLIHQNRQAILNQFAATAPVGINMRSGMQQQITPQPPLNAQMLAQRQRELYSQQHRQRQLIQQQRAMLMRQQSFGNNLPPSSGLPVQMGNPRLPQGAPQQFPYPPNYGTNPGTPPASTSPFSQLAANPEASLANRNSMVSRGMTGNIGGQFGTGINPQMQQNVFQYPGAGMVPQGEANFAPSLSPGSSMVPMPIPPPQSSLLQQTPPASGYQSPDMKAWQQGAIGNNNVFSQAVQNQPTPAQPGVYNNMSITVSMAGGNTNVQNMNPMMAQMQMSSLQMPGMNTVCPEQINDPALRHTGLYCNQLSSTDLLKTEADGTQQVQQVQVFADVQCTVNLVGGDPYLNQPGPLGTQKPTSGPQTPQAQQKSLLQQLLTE
# [4] = repression of VP16-driven luciferase reporter – cell-based, luminescence, high throughput, counter-screen for SRC1 inhibitor project (AID 588824; in the data active means inhibition above about 25%); conditions: cell-based VP16 transactivation luciferase luminescence; at 3.6 µM; active compounds read high
SMILES,inhibition [1],inhibition [2],inhibition [3],inhibition [4]
Cn1c(C(=O)O)c(CC(=O)Nc2ccc3c(c2)OCCO3)c2ccccc21,19.4%,3.77%,-17.2%,-7.4%
O=c1[nH]c(=O)n([C@H]2C[C@H](O)[C@@H](CO)O2)cc1F,60.6% (active),31% (active),46%,35.4% (active)
Cc1nc(N2CCC(C(N)=O)CC2)c2c(-c3cccs3)csc2n1,38%,25.8%,34.9%,18.9%
CN(C)c1ccc(CNC(=O)CCNS(=O)(=O)c2cc(Br)cnc2N)cc1,31.5%,19.3%,8.5%,20.7%
COc1ccc(Nc2ncnc3ccc(Br)cc23)cc1OC,61.3% (active),40.6% (active),50.7% (active),42.2% (active)
CC(C)CCNC(=O)C(c1ccncc1)N(Cc1cccs1)C(=O)Cn1nnc(-c2ccc(F)cc2)n1 (stereo not given),66.2% (active),54.1% (active),46.3%,52.2% (active)
COc1ccc(O)c(/C=N/NC(=O)c2c(C)nnn2-c2nonc2N)c1,25.4%,19.7%,14.4%,12%
CCCN(CCC)c1nc(-c2ccccn2)nc2ccccc12,80% (active),35.2% (active),30.2%,29.9% (active)
Fc1ccc(CSc2nnc(-c3ccncc3)o2)cc1,53.9% (active),22.7%,29.9%,19.3%
COc1ccc(-c2csc3ncnc(NCCCO)c23)cc1,66.3% (active),46.3% (active),50.2% (active),49.8% (active)
O=C(Nc1nc(-c2ccccc2)cs1)c1ccc(N2CCOCC2)c([N+](=O)[O-])c1,56.2% (active),61.4% (active),15.3%,64.8% (active)
COc1cc2oc(=O)cc(-c3ccc(-c4ccc(CO)cc4)cc3)c2c(OC)c1OC,45.9% (active),28.3%,32.9%,32.5% (active)
CCCCC(=O)OCC(=O)C1(O)Cc2c(O)c3c(c(O)c2C(OC2CC(NC(=O)C(F)(F)F)C(O)C(C)O2)C1)C(=O)c1c(OC)cccc1C3=O (stereo not given),26%,10.2%,29.3%,16.3%
Cc1[nH]ccc2cc3nc4ccccc4c3cc12,13.9%,36.2% (active),31.7%,39.4% (active)
CC1=C(C(=O)OCc2ccc3c(c2)OCO3)C(c2ccccc2)NC(=O)N1 (stereo not given),78.7% (active),59.2% (active),68.9% (active),61.8% (active)
CCOC(=O)C(=Cc1ccccc1OC)C(=O)OCC,27.3%,25.4%,9.25%,22.2%
Cc1nc(N)c(CC(Br)CBr)c(Cl)n1 (stereo not given),31.8%,35.4% (active),44.4%,28.9% (active)
OCCNc1ncnc2ccc(Br)cc12,21.8%,30.6% (active),29.2%,16.2%
O=C(Nc1ccc(N2CCN(C(=O)c3ccc(Cl)cc3)CC2)cc1)c1ccc2c(c1)OCCO2,14.2%,42% (active),1.25%,42.5% (active)
CC(=O)c1cccc(NC(=O)Nc2cccnc2)c1,64.6% (active),36.1% (active),58% (active),33.6% (active)
Nc1ccc(-c2cnc(N)c(C(=O)c3cccnc3)n2)cn1,85.8% (active),55.7% (active),74.3% (active),56% (active)
O=C(CCCOc1ccc(Cl)cc1Cl)N/N=C/c1ccccc1O,26.1%,22.3%,29.5%,15.2%
N#Cc1c2ccc(O)cc2n2ccccc12,41.8%,21.9%,42.8%,11.9%
CN(C)CC(C(=O)c1ccccc1)c1ccccc1 (stereo not given),38.8%,46.8% (active),32%,41.8% (active)
CN(C)C=Nc1c(C(=O)c2ccccc2)sc2nccc(N(C)C)c12,20.3%,16.3%,30.8%,16.9%
COc1ccc(/C=C2\N=C(C(C)(C)C)OC2=O)c(OC)c1,9.73%,19.2%,10%,3.16%
CC(=O)NC(c1ccc(C)cc1)c1cc(Cl)c2cccnc2c1O (stereo not given),26.4%,22.3%,36.4%,29.6% (active)
O=C(NC1CCCCCCC1)C1c2ccccc2C(=O)N1Cc1cccs1 (stereo not given),5.02%,14.6%,4.81%,9.14%

SMILES,inhibition [1],inhibition [2],inhibition [3],inhibition [4]
Nc1nc(CCl)nc(Nc2cccc3ccccc23)n1,42.7%,15.4%,16.1%,18.8%
Cc1ccc(S(=O)(=O)N(C)Cc2ccc(C(=O)N/N=C/c3ccc(OC(F)F)cc3OC(F)F)cc2)cc1,10.9%,18.8%,-28.9%,20%
O=C(NNc1ccccc1)C(=O)NNc1ccccc1,25.6%,49.3% (active),8.21%,48.9% (active)
CN(C)S(=O)(=O)c1ccc(-c2csc(N/N=C/c3ccco3)n2)cc1,-2.21%,16.7%,-22.3%,20.1%
CC(C)CC(=O)/C(=C\c1ccc(Cl)cc1Cl)n1cncn1,60.2% (active),48.8% (active),14.1%,55.6% (active)
CCC(=O)c1ccc(Oc2nc3c(c(=O)n(C)c(=O)n3C)n2CC)cc1,26.3%,19.6%,29.4%,20.9%
Cc1ccc(-c2nnn(CC(=O)N(Cc3cccs3)C(C(=O)NC3CCCC3)c3ccncc3)n2)cc1 (stereo not given),58.2% (active),35.2% (active),48.4% (active),34.1% (active)
O=C(Nc1nc(-c2ccccc2)cs1)c1ccc2c(=O)n3c(nc2c1)CCCCC3,9.45%,31.6% (active),-12%,30.9% (active)
O=C(N/N=C/c1ccc(O)cc1O)/C(=C/c1ccccc1)CCO,22.1%,20.7%,31.7%,24%
O=[N+]([O-])c1ccc(O)c(/C=N/Nc2ccc(Cl)nn2)c1,87.2% (active),83.6% (active),73.1% (active),82.2% (active)
Cc1c(Cl)c([N+](=O)[O-])nn1Cc1ccc(C(=O)N/N=C\c2cc(Cl)ccc2O)o1,57.4% (active),48.7% (active),55.5% (active),52.9% (active)
Cc1cc2[nH]c3ccccc3c2c(C)n1,-0.94%,18.7%,-3.38%,9.89%
CN(C)c1ccc(Nc2ncnc3ccc(Br)cc23)cc1,47.3% (active),30.8% (active),40.8%,20.2%
CC(=O)N(C)C1=C(N2CCOCC2)C(=O)c2ccccc2C1=O,-0.07%,35.7% (active),14.2%,21.9%
O=C(CCc1ccccc1)NC(c1cccs1)c1cc(Cl)c2cccnc2c1O (stereo not given),55.5% (active),42% (active),45%,45.9% (active)
Cn1nnnc1N=N/C(=N/Nc1ccccc1)c1ccccc1,79.8% (active),42.9% (active),55.5% (active),32.8% (active)
CC(=O)NC(c1ccccc1)c1cc(Cl)c2cccnc2c1O (stereo not given),29.2%,30.1% (active),36%,27% (active)
O=C(NNC1=Nc2cccc3cccc1c23)c1ccccc1Br,19.4%,22.2%,14.2%,17.2%
CCCCC(=O)NC(c1cccs1)c1cc(Cl)c2cccnc2c1O (stereo not given),44.5% (active),40.6% (active),27.5%,49.9% (active)
COc1cc(-c2cc3nc4ccccc4n3c(N)c2C#N)cc(OC)c1OC,14.5%,-16.8%,-42.6%,-12.8%
O=C(/C(=C/c1ccc(Cl)cc1)c1nc2ccccc2[nH]1)c1cccs1,79.1% (active),61.9% (active),22.4%,49.5% (active)
CCCOc1ccc(/C=N/Nc2ccccc2[N+](=O)[O-])c(O)c1,27.7%,5%,-59.5%,-39.9%
COc1ccc(-c2cn[nH]c2C)cc1OC,21.1%,10.4%,12.1%,10.7%
CC1Sc2ccc(Cl)cc2-c2nc(N)ncc21 (stereo not given),43.9% (active),32.3% (active),48.2% (active),39.7% (active)
Cc1ccc(C2NC(=O)CCC2[N+](=O)[O-])cc1 (stereo not given),-3.62%,-1.77%,-9.25%,-3.26%
OC1c2cc(Br)ccc2N=C2CCCN21 (stereo not given),44.3% (active),37.3% (active),37%,30.1% (active)
N=c1c2c(-c3ccccc3)c(-c3ccccc3)n(Cc3ccccc3)c2ncn1CCCn1ccnc1,26.8%,62.5% (active),57.4% (active),62.8% (active)
